Data published in PubChem BioAssay (NCATS).
Records with an inconclusive call do not appear. Calls follow the shape of the dose curve; as a rule, active = well fitted curve in either direction with a large enough effect (not every such curve was filed as active); inconclusive = small, poorly fitted or top-dose-only effect, or another doubt; inactive = flat fitted curve, though single readings scatter.

Test: AP1 Signaling Pathway (AID 357);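 also: ME-180 reporter cells stimulated with EGF at its EC50 level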
Conditions: ME-180 (cervical carcinoma) AP-1-bla reporter, EGF-induced, beta-lactamase ratio, 5 h; at 17.2 µM (top of the series) unless noted
Procedure, shortened: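 Titration-series screen for positive or negative modulators of EC50 EGF-induced signaling in ME-180 cells carrying an AP-1-driven beta-lactamase reporter. After 5 hours at 37 degrees Celsius, CCF4 460nm/530nm emission ratio gave %Activity; AC50 values derived.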
% is scaled to controls: 0 for no effect and ±100 for the full control effect.

Activity change, negative = inhibition, inactive:
CCC1(C)Cc2c(sc(NC(=O)CCC(=O)O)c2C#N)CO1 (stereo not given) 4.06%
COc1ccc(/C(O)=C2/C(=O)C(=O)N(CCN3CCOCC3)C2c2ccccn2)cc1OC (stereo not given) 3.25%
CCCC(=O)Nc1sc2c(c1C#N)CCCC2 -16.2%
c1nc(NC2CCCCC2)c2[nH]cnc2n1 -4.39%
COc1ccc(C(=O)c2oc3nc(C)cc(C)c3c2N)cc1 -14.2%
Cc1nn(C)cc1CNC(=O)c1ccc(Br)o1 5.3%
C=C(C)Cn1c(-c2ccc(OC)cc2)nc2ccccc21 -23.2%
O=C1NC(c2cccs2)Nc2ccccc21 (stereo not given) -27%
CN(CCOC(=O)c1ccc2c(c1)OCCO2)Cc1ccccc1 17.7%
CC(C(=O)N1CCCCC1)N1C(=O)c2ccccc2C1=O (stereo not given) 0.952%
COC(=O)c1nn2c(C(F)(F)F)cc(-c3ccc(Br)o3)nc2c1Br 0.345%
Cc1cccn2c(=O)c3cc(C#N)c(=N)n(Cc4ccncc4)c3nc12 6.9%
NC(=O)c1ccccc1OCCOCCOCCOc1ccccc1C(N)=O -9.33%
CC(=O)Oc1ccc2c(C)cc(=O)[nH]c2c1 8.38%
CC(C)C1C(C#N)=C(N)Oc2n[nH]c(C(C)(C)C)c21 (stereo not given) -20.9%
CC(=O)Nc1n[nH]c(S(=O)(=O)Cc2ccc(Cl)cc2Cl)n1 -2.5%
C=CCn1c(-c2ccc(OC)c(OC)c2)n[nH]c1=S 1.93%
COC(=O)C1=C(C)N=C2SC(C)C(=O)N2C1c1cccc(F)c1 (stereo not given) -23.7%
O=C(NCCCNCc1ccccc1)/C(=N\O)c1ccccc1 -2.86%
CC1(C)Cc2[nH]c(=S)c(C#N)cc2CO1 8.31%
CCC(NC(=O)Nc1ccc(O)cc1)(C(F)(F)F)C(F)(F)F -8.11%
CCOC(=O)COn1c(=O)c(-c2ccc(OC)c(OC)c2)[n+]([O-])c2ccccc21 -0.29%
Cc1cc(=O)oc2cc(OCCSCCN3CCOCC3)ccc12 -6.35%
CC(=O)N=C(N)Sc1nc2ccccc2[nH]1 12.8%
CN(C1CCS(=O)(=O)C1)S(=O)(=O)c1cccc2nsnc12 (stereo not given) -3.76%
COc1ccc(NC(=O)c2c(C)cc(=O)oc2C)c(OC)c1 6.98%
Cn1c(=O)c2c(nc(N3CCN(Cc4ccccc4)CC3)n2CC(=O)c2ccccc2)n(C)c1=O -9.66%
CCN(CC)CCN1C(=O)C(=O)/C(=C(/O)c2ccc(OC(C)C)cc2)C1c1ccncc1 (stereo not given) -12%
COc1cccc(C(=O)N2CCN(Cc3ccccn3)CC2)c1OC 2.17%
CC1=CC=CN2CC(O)CN=C12 (stereo not given) 3.58%
CCC1=Nc2ccccc2NC2=C1C(=O)CCC2 16.1%
O=S1CCCSC1c1cccnc1 (stereo not given) 5.36%
CC1(C)Cc2c(oc3ncn4ncnc4c23)CO1 -9.2%
COC(=O)[C@@H](N)Cc1ccc(O)cc1 -11%
c1cncc(Oc2cccc(Oc3cccnc3)c2)c1 -6.49%
CCOC(=O)CC(C#N)c1cn(C)c2ccccc12 (stereo not given) 8.21%
CCn1nnc(C(=O)O)c1C(=O)O 3.44%
Cc1cc2c(c(=O)n1Cc1cccnc1)C(c1ccccc1)C(C#N)=C(N)O2 (stereo not given) -14.1%
C=CCNc1nc(C)nc(OC)n1 8.25%
c1cncc(-c2nnc3sc(C4CCCCC4)nn23)c1 -18.8%

Test: NFAT Signaling Pathway (AID 444);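 also: carbachol stimulus at about its EC50 of 1 µM final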
Conditions: Jurkat NFAT-bla M1, carbachol, beta-lactamase ratio, 5 h; at 17.2 µM (top of the series) unless noted
Procedure, shortened: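 Jurkat cells carrying an NFAT-driven β-lactamase reporter and co-transfected muscarinic M1 receptor were treated with compound plus carbachol (1 uM final, an EC50 level) for 5 h at 37 °C. CCF4 loading followed for 1 h at RT; 460/530 nm ratio gave %activity.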

Activity change, negative = inhibition, inactive:
CCC1(C)Cc2c(sc(NC(=O)CCC(=O)O)c2C#N)CO1 (stereo not given) 0.708%
COc1ccc(/C(O)=C2/C(=O)C(=O)N(CCN3CCOCC3)C2c2ccccn2)cc1OC (stereo not given) -11%
CCCC(=O)Nc1sc2c(c1C#N)CCCC2 -0.791%
c1nc(NC2CCCCC2)c2[nH]cnc2n1 2.42%
COc1ccc(C(=O)c2oc3nc(C)cc(C)c3c2N)cc1 13%
Cc1nn(C)cc1CNC(=O)c1ccc(Br)o1 -0.512%
C=C(C)Cn1c(-c2ccc(OC)cc2)nc2ccccc21 3.93%
O=C1NC(c2cccs2)Nc2ccccc21 (stereo not given) -4.93%
CN(CCOC(=O)c1ccc2c(c1)OCCO2)Cc1ccccc1 -3.33%
CC(C(=O)N1CCCCC1)N1C(=O)c2ccccc2C1=O (stereo not given) 8.42%
COC(=O)c1nn2c(C(F)(F)F)cc(-c3ccc(Br)o3)nc2c1Br -16.6%
Cc1cccn2c(=O)c3cc(C#N)c(=N)n(Cc4ccncc4)c3nc12 -26.5%
NC(=O)c1ccccc1OCCOCCOCCOc1ccccc1C(N)=O -4.35%
CC(=O)Oc1ccc2c(C)cc(=O)[nH]c2c1 -13.4%
CC(C)C1C(C#N)=C(N)Oc2n[nH]c(C(C)(C)C)c21 (stereo not given) -6.87%
CC(=O)Nc1n[nH]c(S(=O)(=O)Cc2ccc(Cl)cc2Cl)n1 4.1%
C=CCn1c(-c2ccc(OC)c(OC)c2)n[nH]c1=S 9.3%
COC(=O)C1=C(C)N=C2SC(C)C(=O)N2C1c1cccc(F)c1 (stereo not given) -3.19%
O=C(NCCCNCc1ccccc1)/C(=N\O)c1ccccc1 -1.67%
CC1(C)Cc2[nH]c(=S)c(C#N)cc2CO1 -8.3%
CCC(NC(=O)Nc1ccc(O)cc1)(C(F)(F)F)C(F)(F)F 8.99%
CCOC(=O)COn1c(=O)c(-c2ccc(OC)c(OC)c2)[n+]([O-])c2ccccc21 -6.08%
Cc1cc(=O)oc2cc(OCCSCCN3CCOCC3)ccc12 3.73%
CC(=O)N=C(N)Sc1nc2ccccc2[nH]1 -12.3%
CN(C1CCS(=O)(=O)C1)S(=O)(=O)c1cccc2nsnc12 (stereo not given) 18.9%
COc1ccc(NC(=O)c2c(C)cc(=O)oc2C)c(OC)c1 16.2%
Cn1c(=O)c2c(nc(N3CCN(Cc4ccccc4)CC3)n2CC(=O)c2ccccc2)n(C)c1=O -8.82%
CCN(CC)CCN1C(=O)C(=O)/C(=C(/O)c2ccc(OC(C)C)cc2)C1c1ccncc1 (stereo not given) 0.331%
COc1cccc(C(=O)N2CCN(Cc3ccccn3)CC2)c1OC 7.94%
CC1=CC=CN2CC(O)CN=C12 (stereo not given) -0.121%
CCC1=Nc2ccccc2NC2=C1C(=O)CCC2 -0.948%
O=S1CCCSC1c1cccnc1 (stereo not given) 9.76%
CC1(C)Cc2c(oc3ncn4ncnc4c23)CO1 -1.16%
COC(=O)[C@@H](N)Cc1ccc(O)cc1 -26%
c1cncc(Oc2cccc(Oc3cccnc3)c2)c1 -3.08%
CCOC(=O)CC(C#N)c1cn(C)c2ccccc12 (stereo not given) -8.09%
CCn1nnc(C(=O)O)c1C(=O)O 3.87%
Cc1cc2c(c(=O)n1Cc1cccnc1)C(c1ccccc1)C(C#N)=C(N)O2 (stereo not given) 3.75%
C=CCNc1nc(C)nc(OC)n1 13.9%
c1cncc(-c2nnc3sc(C4CCCCC4)nn23)c1 -20%
